Shown are actives, neighbours in structure and some others; about 2.3% of the full set was active somewhere.
WRN helicase inh-1: WRN helicase (human) inhibition | WRN helicase unwinding, fluorescent forked duplex, kinetic | 0.46% of 360,000 active | Potency, µM (series often up to 114 µM), for the others: at the top dose activity change, negative = inhibition, usual class: inhibitors | AID 651768; further: potency means the concentration at half of the fitted maximal effect; on the % scale 0 is the no-effect control and ±100 the full control effect; nearly all actives have a fitted effect of over 55% in size
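WRN at 20 nM final was preincubated with compound for 15 min at room temperature; reaction started with 100 nM forked duplex oligonucleotide carrying fluorophore and quencher plus 2 mM ATP (final). Unwinding followed kinetically by red fluorescence (ex 525/em 598 nm).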
Pol iota inh: blocks human DNA polymerase iota activity; Q9UNA4; Pol iota fluorescent replication assay, 10 min; Potency, µM (highest dose often 115 µM), for inactives: at the top dose activity, negative = inhibition, hits mostly inhibitors; 1% of 390,000 active; AID 588590; further: potency means the concentration at half of the fitted maximal effect
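Pol iota at 10 nM preincubated 15 min with compounds at room temperature; reaction started with fluorescent substrate, 50 nM final. Fluorescence read kinetically at 0 and 10 min; buffer-only wells as negative control.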
Pol beta inh: DNA polymerase beta (human) inhibition. P06746. Pol beta primer extension/strand displacement, fluorescence kinetic. Potency, µM (titrated, usually from 114 µM), inactives show top-dose activity change, negative = inhibition, hits mostly inhibitors. 1.3% of 340,000 active. AID 485314; further: potency means the concentration at half of the fitted maximal effect; on the % scale 0 is the no-effect control and ±100 the full control effect
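10 nM enzyme + cpd, 15 min RT; start with substrate 50 nM final; read 0 min and after 10 min RT. Corrected, normalized data; 4-parameter Hill curve fit.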
Pol kappa inh-1: blocks human DNA polymerase kappa activity. Potency, µM (highest dose often 107 µM), for the others: top-dose activity, negative = inhibition, actives largely listed as inhibitors. purified Pol kappa, fluorescent DNA synthesis assay, 10 min. Q9UBT6. 0.53% of 400,000 active; further: potency means the concentration at half of the fitted maximal effect; on the % scale 0 is the no-effect control and ±100 the full control effect
Target sequence (Q9UBT6 whole entry, looked up): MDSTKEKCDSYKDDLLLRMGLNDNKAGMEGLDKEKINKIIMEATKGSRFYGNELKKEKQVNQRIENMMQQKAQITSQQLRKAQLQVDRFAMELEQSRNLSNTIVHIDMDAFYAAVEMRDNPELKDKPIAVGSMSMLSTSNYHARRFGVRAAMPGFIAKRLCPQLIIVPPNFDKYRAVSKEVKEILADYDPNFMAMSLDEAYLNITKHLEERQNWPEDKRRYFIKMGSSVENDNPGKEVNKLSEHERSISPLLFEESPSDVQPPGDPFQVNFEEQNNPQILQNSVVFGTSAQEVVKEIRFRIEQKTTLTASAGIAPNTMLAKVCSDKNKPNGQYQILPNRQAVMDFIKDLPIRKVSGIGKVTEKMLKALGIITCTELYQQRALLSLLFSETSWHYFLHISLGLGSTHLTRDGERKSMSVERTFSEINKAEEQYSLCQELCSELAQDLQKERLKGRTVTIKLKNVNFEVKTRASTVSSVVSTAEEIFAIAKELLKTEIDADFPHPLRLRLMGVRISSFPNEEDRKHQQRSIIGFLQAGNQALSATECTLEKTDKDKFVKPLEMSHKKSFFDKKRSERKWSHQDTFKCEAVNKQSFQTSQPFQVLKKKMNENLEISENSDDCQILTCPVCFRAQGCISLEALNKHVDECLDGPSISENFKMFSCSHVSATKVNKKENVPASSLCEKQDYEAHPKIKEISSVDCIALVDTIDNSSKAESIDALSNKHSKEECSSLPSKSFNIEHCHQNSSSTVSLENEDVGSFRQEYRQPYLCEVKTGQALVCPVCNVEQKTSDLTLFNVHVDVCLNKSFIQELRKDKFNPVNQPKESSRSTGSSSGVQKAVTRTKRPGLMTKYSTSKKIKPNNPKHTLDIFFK
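First, compounds were pin-transferred onto 10 nM Pol kappa. After 15 min at room temperature, substrate was added to 50 nM final. Fluorescence was then measured kinetically at 0 and 10 min.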
Pol eta inh-1: DNA polymerase eta (human) inhibition | 1.2% of 390,000 active | recombinant Pol eta, fluorescent DNA replication assay | AID 588591 | Q9Y253 | Potency, µM (top dose mostly 114 µM), inactives show at the highest dose activity change, negative = inhibition, most hits filed as inhibitors; further: potency means the concentration at half of the fitted maximal effect; on the % scale 0 is the no-effect control and ±100 the full control effect
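Fluorescent replication assay: 50 nM final substrate added after a 15 min room-temperature compound preincubation with 10 nM enzyme. Signal taken at 0 min and again at 10 min.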
TbPGK inh: blocks T. brucei phosphoglycerate kinase. shares compounds with Pol kappa inh-1. TbPGK coupled GAPDH assay, Kinase-Glo luminescence. Potency, µM (doses to about 57.5 µM), inactives show at the highest dose activity change, negative = inhibition, most hits filed as inhibitors. 79% of 500 active; further: potency means the concentration at half of the fitted maximal effect; on the % scale 0 is the no-effect control and ±100 the full control effect; nearly all actives have a fitted effect of over 65% in size
POLI cherry-pick: Human Pol iota inhibitor confirmatory assay; shares compounds with Pol kappa inh-1; Pol iota primer extension, TAMRA/BHQ fluorescence; Potency, µM, most hits filed as inhibitors; 77% of 1,500 active; further: potency means the concentration at half of the fitted maximal effect
GALK inh confirm: confirmation of human galactokinase (GALK) inhibitors; 70% of 150 active; shares compounds with Pol eta inh-1; AID 2015; Potency, µM (highest dose often 115 µM), for the others: top-dose activity, negative = inhibition, usual class: inhibitors; purified GALK, Kinase-Glo ATP depletion luminescence
Redox cycling: redox cycling activity in phenol red-HRP assay; shares compounds with Pol eta inh-1; Phenol red-HRP H2O2 redox cycling, absorbance 600 nm; Potency, µM (titrated, usually from 115 µM), without a hit: top-dose activity change, negative = H2O2 signal, usual class: inhibitors; 40% of 150 active; AID 2035
HEK293 viability: counter-screen for GALK inhibitors: HEK293 cell cytotoxicity. 10% of 170 active. shares compounds with Pol eta inh-1. Potency, µM (top dose mostly 46.1 µM), inactives show top-dose activity change, negative = cytotoxicity, hits mostly inhibitors. AID 2547. HEK-293 viability, ATP luminescence (CellTiter-Glo), 24/48 h; further: potency means the concentration at half of the fitted maximal effect; on the % scale 0 is the no-effect control and ±100 the full control effect
Pol kappa inh-2: Pol kappa (human) inhibition, cherry-pick confirmation | 76% of 920 active | purified Pol-kappa, fluorescent strand-displacement substrate | Potency, µM, usual class: inhibitors | shares compounds with Pol eta inh-1 | AID 720501; further: potency means the concentration at half of the fitted maximal effect
Pol eta inh-2: Pol eta (human) inhibition, cherry-pick confirmation | 64% of 2,600 active | Potency, µM, usual class: inhibitors | Pol eta primer extension, TAMRA/BHQ fluorescence, 10 min | shares compounds with Pol eta inh-1; further: potency means the concentration at half of the fitted maximal effect
WRN helicase inh-2: WRN helicase inhibition, cherry-pick retest. Potency, µM (top dose mostly 57.1 µM), for the others: top-dose activity, negative = inhibition, actives largely listed as inhibitors. WRN helicase DNA unwinding, fluorescence kinetic. 63% of 610 active. shares compounds with WRN helicase inh-1; further: potency means the concentration at half of the fitted maximal effect; nearly all actives have a fitted effect of over 65% in size
TO DNA binding: DNA binding via thiazole orange displacement. shares compounds with WRN helicase inh-1. Potency, µM (series often up to 57.1 µM), for the others: top-dose activity change, negative = inhibition, hits mostly inhibitors. AID 720499. thiazole orange DNA binding displacement, fluorescence. 10% of 610 active;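 further: drop in dye fluorescence marks compound binding to DNA; potency means the concentration at half of the fitted maximal effect; on the % scale 0 is the no-effect control and ±100 the full control effect; nearly all actives have a fitted effect of over 60% in size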
BLM helicase inh: counter-screen for WRN helicase inhibitors: human BLM helicase inhibition | shares compounds with WRN helicase inh-1 | Recombinant BLM helicase DNA unwinding, red fluorescence | Potency, µM (top dose mostly 57.1 µM), for inactives: at the top dose activity change, negative = inhibition, hits mostly inhibitors | 60% of 610 active | AID 720503; further: potency means the concentration at half of the fitted maximal effect; nearly all actives have a fitted effect of over 60% in size
* marks the source's active call; other numbers are inactive results; ? = inconclusive; . = no result shown; [ ] = dose if it differs, or a comment. The call rests on the fitted dose curve; in most records, active means well fitted curve in the direction sought with a large enough effect; inconclusive means small, poorly fitted or top-dose-only effect, or another doubt; inactive means no such curve, though single readings can be large; an effect the other way counts as inactive or inconclusive.

SMILES | WRN helicase inh-1 | Pol iota inh | Pol beta inh | Pol kappa inh-1 | Pol eta inh-1 | TbPGK inh | POLI cherry-pick | Pol kappa inh-2 | Pol eta inh-2 | WRN helicase inh-2 | TO DNA binding | BLM helicase inh | others
O=C(C[n+]1cccc(Br)c1)c1ccc2ccccc2c1 | . | 10% | . | -9% | . | . | . | . | . | . | . | .
CC1=C(C(=O)Nc2ccccc2)C(c2ccc[nH]2)n2ncnc2N1 (centres undefined) | . | ? | 8.9µM* | ? | . | . | 8.4* | 3.4* | 8.5* | 7.6µM* | ? | 1.1µM*
Cc1ccc(C2=NC(=O)/C(=C/c3cc(O)c(O)c(Br)c3)S2)cc1 | 7.9µM* | 1.3µM* | 1.6µM* | 1.8µM* | 0.79µM* | . | 17* | 5.3* | 3.8* | 1.7µM* | 6.8µM* | 0.76µM*
O=C(O)CCCNc1cc(N2CCN(C(=O)c3ccco3)CC2)c2noc3c2c1C(=O)c1ccccc1-3 | 45µM* | 32µM* | 16µM* | 32µM* | 10µM* | . | 27* | ? | 9.5* | 14µM* | 295% | 19µM*
O=S(=O)(O)c1ccc(O)c2cc(Nc3ccccc3)ccc12 | 0.95µM* | ? | . | 2.8µM* | 0.79µM* | 0.65µM* | 0.67* | 0.53* | 0.76* | 0.43µM* | 9.6µM* | 0.061µM*
COc1ccccc1N(CC(=O)NCc1ccco1)S(=O)(=O)c1ccc(C)cc1 | 35µM* | 5.6µM* | 11µM* | 32µM* | 10µM* | 16µM* | 21* | 11* | 27* | 17µM* | 29% | 14µM*
Cc1ccc(N2C(=O)[C@@H]3[C@H](C2=O)C2c4ccccc4C=CN2[C@@H]3C(=O)c2ccco2)cc1 (some centres undefined) | -23% | ? | 6% | -23% | ? | . | . | . | . | . | . | .
N#C/C(=C\c1ccc(-c2ccc(C(=O)O)cc2)o1)C(=O)Nc1ccccc1C(=O)O | . | ? | ? | 32µM* | 11µM* | . | 67* | 5.3* | 30* | ? | 11µM* | 19µM*
Cc1cc(OCC(=O)Nc2ccc(N3CCN(C(=O)c4ccco4)CC3)cc2)cc(C)c1Cl | ? | ? | ? | -3% | 79µM* | . | 53* | . | ? | ? | -10% | 5.4µM*
O=C(N/N=C/c1cn(Cc2cccc(F)c2)c2ccccc12)c1cc(O)cc(O)c1 | 20µM* | ? | 1.4µM* | 7.1µM* | 1.6µM* | 2.1µM* | 8.4* | . | 8.5* | 5.4µM* | 24µM* | 2.2µM*
CCc1c(C)sc2c1CCN(C(=O)Nc1cc(C)ccc1C)C2c1ccc(OC)cc1 (centres undefined) | . | 40% | -21% | 1%[60.1 µM] | -27% | . | . | . | . | . | . | .
CCN(CC)C(=O)Nc1ccc(OC[C@H](O)CNC(C)(C)C)c(C(C)=O)c1 | . | . | . | 3%[19.4 µM] | . | . | . | . | . | . | . | .
CCOc1cc(CO)cc(Br)c1OCC(=O)Nc1ccccc1C | 3% | 20% | -13% | 1%[60.1 µM] | -1% | . | . | . | . | . | . | .
Cc1cccc(NC(=O)CCCCCn2c(=O)[nH]c3ccsc3c2=O)c1 | . | -15% | -1% | -23% | -3% | . | . | . | . | . | . | .
CC(=O)c1ccc([N+](C)(C)C)cc1 | . | 18% | . | -21% | . | . | . | . | . | . | . | .
CS(=O)(=O)c1ccc2c(c1)sc1nc(=O)c(/C=C3/C=CC(=O)C(O)=C3)c(N)n12 | 28µM* | 4µM* | 3.2µM* | 7.9µM* | 0.79µM* | ? | 6.7* | . | 1.5* | 1.9µM* | 31% | 3µM* | GALK inh confirm=19µM*;Redox cycling=?;HEK293 viability=1%
O=C(N/N=C/c1ccncc1)c1cccc(S(=O)(=O)Nc2ccc(Cl)cc2)c1 | 22µM* | 28µM* | ? | 28µM* | 50µM* | . | 47* | . | 67* | 14µM* | 31% | 12µM*

Assay outcomes from PubChem BioAssay.
